Experimental data reported in PubChem BioAssay (NCATS).
Where “and” joins values, the source holds several entries; their conditions need not be identical. Equal entries are not always repeated. Results filed as inconclusive are left out. Entries that show only a call come without a potency. The source holds several records for some structures; these can differ, active in one and inactive in another. Calls of active or inactive are those of the source. Unless noted, calls come from the whole dose curve.

What was measured:
[1] = Primary qHTS for Huh7 cytotoxicity: counterscreen for inhibitors of MERS-S pseudotyped particle cell entry (AID 1479147); settings: outcome: dose series up to 57.1 µM unless noted
[2] = Primary qHTS for Vero E6 cytotoxicity: counterscreen for inhibitors of SARS-S pseudo-typed particle cell entry (AID 1479150); settings: outcome: dose series up to 57.1 µM unless noted
[3] = Primary qHTS for inhibitors of MERS-S pseudo-typed particle cell entry (AID 1479149); settings: outcome: dose series up to 57.1 µM unless noted; note: nearly all actives have a fitted effect of over 60% in size; note: potency is the fitted concentration of half-maximal effect
[4] = Cytotoxicity counterscreen for inhibitors of SARS-CoV-2 cell entry (AID 1645845); settings: outcome: dose series up to 57.1 µM unless noted; note: nearly all actives have a fitted effect of over 50% in size
Summary of the method: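 After a 15 min room-temperature ATPLite 1step step, luminescence reflected ATP remaining in HEK293-ACE2 cells exposed to compound for 1 h plus 48 h at 37 C, with percent activity set by cell and no-cell controls.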

[5] = VSVG counterscreen qHTS to identify inhibitors of SARS-CoV-2 cell entry (AID 1645847); note: potency is the fitted concentration of half-maximal effect; nearly all actives have a fitted effect of over 65% in size
Summary of the method: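 Luminescence from a luciferase reporter, normalised to bald particle and VSV-G pseudotyped particle wells, is the read-out. Cells are HEK293 expressing human ACE2, exposed to compound 1 h before a 48 h particle infection at 37 °C.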

[6] = Primary qHTS to identify inhibitors of SARS-CoV-2 cell entry (AID 1645846); settings: SARS-CoV-2 pseudovirus cell entry assay, luminescence; activity change, negative = inhibition: at 57.1 µM (top of the series) unless noted; note: nearly all actives have a fitted effect of over 45% in size
Summary of the method: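 Inhibition of spike-mediated entry was scored in human ACE2-transfected Expi293F cells. Particles were MLV-pseudotyped with Wuhan-Hu-1 S carrying a 19-aa C-terminal deletion; signal was luciferase after two days, scaled between spike PP and fusion-protein-free PP.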

[7] = KB-8-5-11 P-gp reporter qHTS against the NCATS DSHEA and TCM libraries (AID 1919977; active = well fitted curve in the direction sought with a large enough effect; an effect the other way counts as inactive or inconclusive)
Summary of the method: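 KB-8-5-11, 500 cells/well, DMEM/10% FBS without colchicine; 4 h attach; cpd titrations, 72 h, 37C/5% CO2; CellTiter-Glo, 30 min RT, luminescence.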

[8] = molecular target: Glutathione peroxidase 1 (Homo sapiens) (UniProt P07203); experiment: Primary qHTS Assay for Inhibitors of Recombinant Selenoprotein Glutathione Peroxidase 1 (GPX1) (AID 1845191; active = well fitted curve in the direction sought with a large enough effect; an effect the other way counts as inactive or inconclusive; note: nearly all actives have a fitted effect of over 65% in size)
Summary of the method: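 GPX1 10 nM, GR 100 nM, GSH 1 mM, NADPH 0.5 mM, CHP 0.5 mM (final). 30-min cpd preincubation, RT. Ex340/Em450 read t=0, t=15 min.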

[9] = molecular target: Phospholipid hydroperoxide glutathione peroxidase GPX4 (Homo sapiens) (UniProt P36969); experiment: Primary qHTS Assay for Inhibitors of Recombinant Selenoprotein Glutathione Peroxidase 4 (GPX4) (AID 1845192; active = well fitted curve in the direction sought with a large enough effect; an effect the other way counts as inactive or inconclusive; note: nearly all actives have a fitted effect of over 65% in size)
Summary of the method: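 qHTS, GR-coupled: GPX4 200 nM + cpd 30 min RT → GSH 1 mM, NADPH 0.5 mM, GR 100 nM → CHP 0.5 mM start; fluor 340/450 at t0 and t15 min; no-enzyme wells as control.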

[10] = qHTS Assay for Identifying Gametocytocidal Compounds (AID 743244; active = well fitted curve in the direction sought with a large enough effect; an effect the other way counts as inactive or inconclusive; note: potency is the fitted concentration of half-maximal effect); settings: P. falciparum 3D7 stage III-V gametocytes, alamarBlue, 72 h
Summary of the method: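 Compounds are pinned into medium, gametocytes (stage III–V, 3D7, 20,000 cells/well) added, and plates held 72 h at 37 °C in 5% CO2. AlamarBlue follows for 24 h before fluorescence reading.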

[11] = molecular target: Estrogen receptor (Homo sapiens) (UniProt P03372); experiment: qHTS assay for small molecule antagonists of estrogen receptor alpha signaling (AID 588513; active = well fitted curve in the direction sought with a large enough effect in the signal ratio, with a control signal flat, not every such curve was filed as active; the % refers to the signal ratio)
Summary of the method: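 Fluorescence from CCF4 substrate after 2 h at room temperature gave reporter activity; cells had been exposed to compound and 0.5nM 17-beta-estradiol for 18 h at 37 C. Hill-equation fitting yielded IC50 and maximal response.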

[12] = molecular target: Glucocorticoid receptor (Homo sapiens) (UniProt P04150); experiment: qHTS assay for small molecule agonists of glucocorticoid receptor signaling (AID 588532; active = well fitted curve in the direction sought with a large enough effect in the signal ratio, with a control signal flat; the % refers to the signal ratio); settings: HeLa MMTV-bla, beta-lactamase ratio, agonist, 18 h; stronger effect = higher value; percent of dexamethasone control, DMSO zero
Summary of the method: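 Stimulation of a glucocorticoid response element-driven beta-lactamase gene was measured in HeLa cells. Responses were scaled between DMSO basal and 0.1 uM dexamethasone, then fitted for half-maximal stimulation.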

[13] = molecular target: Peroxisome proliferator-activated receptor delta (Homo sapiens) (UniProt Q03181); experiment: qHTS assay for small molecule agonists of peroxisome proliferator-activated receptor delta signaling (AID 588534)
Summary of the method: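 EC50 and efficacy values derive from Hill fits of a concentration series in a beta-lactamase reporter cell assay. Exposure is 18 hrs at 37 C, with CCF4 fluorescence as the readout.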

[14] = molecular target: Peroxisome proliferator-activated receptor gamma (Homo sapiens) (UniProt P37231); experiment: qHTS assay for small molecule antagonists of peroxisome proliferator-activated receptor gamma signaling (AID 588537; active = well fitted inhibition curve with a large enough effect in the signal ratio, with a control signal flat, not every such curve was filed as active; the % refers to the signal ratio;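 note: reporter cells co-stimulated with 50 nM rosiglitazone agonist during compound treatment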)
Summary of the method: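 HEK293 cells, PPAR-gamma-UAS-bla, 3000/well. Pre-incubation 6-6.5 h, 37 C. Compound titration with rosiglitazone 50 nM final, 16 h. CCF4 dye, 2 h RT, dual-emission fluorescence.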

[15] = molecular target: Thyroid hormone receptor beta (Homo sapiens) (UniProt P10828); experiment: qHTS assay for small molecule antagonists of thyroid hormone receptor beta signaling (AID 588547; active = well fitted inhibition curve with a large enough effect in the signal ratio, with a control signal flat, not every such curve was filed as active; the % refers to the signal ratio;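 note: cells stimulated with 0.4 nM T3 agonist during compound exposure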); settings: TR-UAS-bla HEK293, beta-lactamase ratio, antagonist mode, 18 h
Summary of the method: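 TR-UAS-bla GripTite HEK293 cells in 2% charcoal/dextran FBS medium were preincubated 4 h at 37 C, given compound (0.59 nM to 92 uM) plus 0.4 nM T3 (final) for 18 h, then CCF4 for 2 h at RT; Hill fit gave IC50.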

[16] = qHTS assay for small molecule agonists of the antioxidant response element (ARE) signaling pathway (AID 651741; active = well fitted activation curve with a large enough effect in the signal ratio; the % refers to the signal ratio; note: potency is the fitted concentration of half-maximal effect)
Summary of the method: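 Beta-lactamase reporter expression driven by the antioxidant response element in HepG2 cells was detected by fluorescence with LiveBLAzer B/G FRET substrate (2 h, room temperature) following 16 h compound treatment at 37 C.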

[17] = qHTS assay for small molecule agonists of the antioxidant response element (ARE) signaling pathway measured by Nrf2-dependant transcriptional activity (AID 720636; active = well fitted curve in the direction sought with a large enough effect in the repeat runs; an effect the other way counts as inactive or inconclusive)
Summary of the method: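 HepG2 ARE-luc reporter line, 1% dialyzed FBS; 6 hr attachment at 37 C, compound pinned in, 16 hr at 37 C/5% CO2; ONE-Glo, 30 min RT, luminescence read.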

Chain of Peroxisome proliferator-activated receptor delta (Homo sapiens) (Q03181 whole entry, looked up): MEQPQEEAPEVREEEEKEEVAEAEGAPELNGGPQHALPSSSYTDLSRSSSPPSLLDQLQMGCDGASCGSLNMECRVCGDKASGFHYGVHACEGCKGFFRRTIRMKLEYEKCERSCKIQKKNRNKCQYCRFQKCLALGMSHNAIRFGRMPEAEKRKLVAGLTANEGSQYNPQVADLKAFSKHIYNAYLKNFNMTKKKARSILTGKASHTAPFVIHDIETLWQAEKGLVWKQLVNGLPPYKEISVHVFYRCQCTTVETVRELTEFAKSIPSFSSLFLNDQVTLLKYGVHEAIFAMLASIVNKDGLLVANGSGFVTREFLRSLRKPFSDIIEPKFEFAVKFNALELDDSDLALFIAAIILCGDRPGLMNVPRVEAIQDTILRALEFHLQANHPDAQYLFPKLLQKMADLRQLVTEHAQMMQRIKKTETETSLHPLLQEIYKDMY
Chain of Phospholipid hydroperoxide glutathione peroxidase GPX4 (Homo sapiens) (P36969 whole entry, looked up): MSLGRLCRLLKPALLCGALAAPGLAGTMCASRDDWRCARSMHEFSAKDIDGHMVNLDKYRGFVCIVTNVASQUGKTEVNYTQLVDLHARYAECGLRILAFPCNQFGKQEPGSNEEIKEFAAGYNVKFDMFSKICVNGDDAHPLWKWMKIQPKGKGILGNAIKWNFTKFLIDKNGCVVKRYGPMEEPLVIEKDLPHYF
Chain of Glutathione peroxidase 1 (Homo sapiens) (P07203 whole entry, looked up): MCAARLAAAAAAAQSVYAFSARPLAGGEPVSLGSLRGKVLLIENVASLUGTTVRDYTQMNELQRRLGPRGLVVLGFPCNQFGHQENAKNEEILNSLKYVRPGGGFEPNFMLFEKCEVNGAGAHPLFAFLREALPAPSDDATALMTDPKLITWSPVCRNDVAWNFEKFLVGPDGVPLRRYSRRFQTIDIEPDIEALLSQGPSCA
Chain of Thyroid hormone receptor beta (Homo sapiens) (P10828 whole entry, looked up): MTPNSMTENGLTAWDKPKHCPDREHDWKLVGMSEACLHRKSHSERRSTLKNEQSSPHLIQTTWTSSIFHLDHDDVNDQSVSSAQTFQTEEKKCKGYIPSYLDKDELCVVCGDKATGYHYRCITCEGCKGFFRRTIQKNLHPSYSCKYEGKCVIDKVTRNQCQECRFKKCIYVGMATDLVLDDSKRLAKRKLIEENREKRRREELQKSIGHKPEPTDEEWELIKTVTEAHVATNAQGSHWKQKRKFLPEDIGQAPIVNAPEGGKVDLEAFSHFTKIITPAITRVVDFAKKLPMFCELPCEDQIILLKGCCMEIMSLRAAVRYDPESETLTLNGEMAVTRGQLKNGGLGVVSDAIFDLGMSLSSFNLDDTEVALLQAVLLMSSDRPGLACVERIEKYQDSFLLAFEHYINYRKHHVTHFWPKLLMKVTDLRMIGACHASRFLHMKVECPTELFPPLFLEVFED
Chain of Estrogen receptor (Homo sapiens) (P03372 whole entry, looked up): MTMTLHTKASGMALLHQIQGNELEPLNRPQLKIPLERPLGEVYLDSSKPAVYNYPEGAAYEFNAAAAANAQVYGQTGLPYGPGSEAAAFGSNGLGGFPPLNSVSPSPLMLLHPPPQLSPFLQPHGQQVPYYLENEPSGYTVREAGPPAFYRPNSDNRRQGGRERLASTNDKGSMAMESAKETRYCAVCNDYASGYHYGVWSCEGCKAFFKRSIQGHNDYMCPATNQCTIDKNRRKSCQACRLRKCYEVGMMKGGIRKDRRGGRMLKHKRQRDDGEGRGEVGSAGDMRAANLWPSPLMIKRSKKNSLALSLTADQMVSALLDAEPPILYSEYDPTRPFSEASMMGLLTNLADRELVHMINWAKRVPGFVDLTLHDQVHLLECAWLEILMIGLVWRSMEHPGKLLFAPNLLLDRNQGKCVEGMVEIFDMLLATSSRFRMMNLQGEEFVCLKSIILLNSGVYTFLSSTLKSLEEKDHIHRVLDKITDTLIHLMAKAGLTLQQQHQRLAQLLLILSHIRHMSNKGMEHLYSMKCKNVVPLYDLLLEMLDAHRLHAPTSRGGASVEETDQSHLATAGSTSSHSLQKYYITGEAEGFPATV
Chain of Peroxisome proliferator-activated receptor gamma (Homo sapiens) (P37231 whole entry, looked up): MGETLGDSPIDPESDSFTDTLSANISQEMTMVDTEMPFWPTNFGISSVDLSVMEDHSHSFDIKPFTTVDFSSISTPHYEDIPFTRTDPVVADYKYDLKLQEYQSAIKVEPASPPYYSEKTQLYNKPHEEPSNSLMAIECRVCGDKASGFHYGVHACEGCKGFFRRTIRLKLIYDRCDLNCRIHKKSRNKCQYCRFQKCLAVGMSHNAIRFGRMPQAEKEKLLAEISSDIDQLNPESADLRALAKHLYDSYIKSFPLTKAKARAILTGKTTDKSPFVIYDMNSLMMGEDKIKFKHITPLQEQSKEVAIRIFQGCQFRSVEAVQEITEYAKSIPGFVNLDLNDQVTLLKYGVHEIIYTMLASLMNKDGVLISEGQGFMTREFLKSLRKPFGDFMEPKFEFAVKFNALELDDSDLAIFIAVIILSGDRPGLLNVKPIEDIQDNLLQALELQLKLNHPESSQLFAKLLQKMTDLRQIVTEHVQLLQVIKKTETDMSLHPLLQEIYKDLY
Chain of Glucocorticoid receptor (Homo sapiens) (P04150 whole entry, looked up): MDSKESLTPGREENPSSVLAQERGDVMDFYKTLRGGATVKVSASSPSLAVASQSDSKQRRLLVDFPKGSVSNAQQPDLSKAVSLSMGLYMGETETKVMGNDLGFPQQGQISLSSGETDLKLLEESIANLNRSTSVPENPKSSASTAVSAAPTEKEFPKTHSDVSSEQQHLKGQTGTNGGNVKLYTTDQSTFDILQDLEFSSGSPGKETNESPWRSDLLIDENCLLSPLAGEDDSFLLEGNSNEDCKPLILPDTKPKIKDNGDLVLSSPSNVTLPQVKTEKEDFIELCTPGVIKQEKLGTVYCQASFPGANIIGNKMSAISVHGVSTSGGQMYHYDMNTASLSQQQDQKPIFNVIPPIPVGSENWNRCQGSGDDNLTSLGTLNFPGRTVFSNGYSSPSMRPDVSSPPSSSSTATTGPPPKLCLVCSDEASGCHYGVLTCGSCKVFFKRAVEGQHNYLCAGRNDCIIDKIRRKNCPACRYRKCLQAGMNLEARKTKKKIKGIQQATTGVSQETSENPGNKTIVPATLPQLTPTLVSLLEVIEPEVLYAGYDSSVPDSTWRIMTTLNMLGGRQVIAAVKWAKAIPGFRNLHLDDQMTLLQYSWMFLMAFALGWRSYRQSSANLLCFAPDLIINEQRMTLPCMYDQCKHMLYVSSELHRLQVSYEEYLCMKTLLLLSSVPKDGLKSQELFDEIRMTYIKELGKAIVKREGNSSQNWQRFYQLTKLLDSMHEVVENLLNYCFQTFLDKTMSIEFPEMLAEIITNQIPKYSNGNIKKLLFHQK

## Cc1cc(C#N)cc(C)c1Oc1nc(Nc2ccc(C#N)cc2)nc(N)c1Br
[1]
  Potency: inactive
[2]
  Potency: inactive

## CO[C@H]1C[C@H](O[C@@H]2[C@H](C)O[C@H](O[C@@H]3/C(C)=C/C[C@@H]4C[C@@H](C[C@]5(C=C[C@H](C)[C@@H](C6CCCCC6)O5)O4)OC(=O)[C@@H]4C=C(C)C(O)[C@H]5OC/C(=C\C=C\[C@@H]3C)[C@]54O)C[C@@H]2OC)O[C@@H](C)[C@@H]1O (stereo not given in full)
[1]
  Potency: inactive
[3]
  Potency: inactive
[2]
  Potency: inactive
[4]
  Potency: inactive
[5]
  Potency: 1.36 µM (active)

## CCCCC/C=C/C/C=C/CCCCCCCC(=O)O
[1]
  Potency: inactive
[3]
  Potency: inactive
[2]
  Potency: inactive
[4]
  Potency: inactive
[6]
  activity change, negative = inhibition: -0.957%
[7]
  Potency: inactive

## CCOC(=O)c1c[nH]c2cc(OCC(C)C)c(OCC(C)C)cc2c1=O
[1]
  Potency: inactive
[3]
  Potency: inactive
[4]
  Potency: inactive
[6]
  activity change, negative = inhibition: -18.7%

## c1ccc(CCNCc2ccccc2)cc1
[1]
  Potency: inactive
[3]
  Potency: inactive
[2]
  Potency: inactive
[4]
  Potency: inactive
[8]
  Potency: inactive
[9]
  Potency: inactive

## C=C[C@]1(C)C[C@@H](OC(=O)CSC2C[C@H]3CC[C@@H](C2)N3C)C2(C)[C@H](C)CCC3(CCC(=O)[C@H]32)[C@@H](C)[C@@H]1O (stereo not given in full)
[1]
  Potency: inactive
[2]
  Potency: inactive

## CCCCCCCC/C=C/CCCCCCCC(=O)O
[1]
  Potency: inactive
[3]
  Potency: inactive
[2]
  Potency: inactive
[4]
  Potency: inactive
[7]
  Potency: inactive

## Cc1nn(C)c2c1C(c1ccccc1F)=NCC(=O)N2C
[1]
  Potency: inactive
[3]
  Potency: 22.4 µM (active)
[2]
  Potency: inactive
[4]
  Potency: inactive
[8]
  Potency: inactive
[9]
  Potency: inactive

## CCCC(CCC)C(=O)OC1C[C@H]2CC[C@@H](C1)[N+]2(C)C (stereo not given in full)
[10]
  Potency: 10 µM (active)
[1]
  Potency: inactive
[3]
  Potency: inactive
[2]
  Potency: inactive
[4]
  Potency: inactive

## CN[C@@H]1[C@@H](O[C@H]2O[C@H](CO)[C@@H](N)[C@H](O)[C@H]2O)O[C@H]2C[C@@H](N)[C@H](O[C@H]3[C@H](O)[C@@H](O)[C@H](N)C[C@@H]3N)O[C@@H]2[C@@H]1O
[1]
  Potency: inactive
[3]
  Potency: inactive
[4]
  Potency: inactive
[6]
  activity change, negative = inhibition: -26.5%

## O=C(OC[C@H]1O[C@@H](OC(=O)c2cc(O)c(O)c(O)c2)[C@H](O)[C@@H](OC(=O)c2cc(O)c(O)c(O)c2)[C@@H]1O)c1cc(O)c(O)c(O)c1
[1]
  Potency: inactive
[3]
  Potency: inactive
[2]
  Potency: inactive
[6]
  activity change, negative = inhibition: -1.77%

## C[C@]12C=CC(=O)C=C1CC[C@@H]1[C@@H]2[C@@H](O)C[C@@]2(C)[C@H]1CC[C@]2(O)C(=O)COP(=O)(O)O
[1]
  activity change, negative = cytotoxicity: -13.3% [at 11.4 µM] (inactive)
[3]
  activity change, negative = inhibition: -22% [at 11.4 µM] (inactive)
[2]
  activity change, negative = cytotoxicity: -2.88% [at 11.4 µM] (inactive)
[6]
  activity change, negative = inhibition: -19.2% [at 11.3 µM]

## C#C[C@]1(O)CC[C@H]2[C@@H]3CCC4=CC(=O)CC[C@@H]4[C@H]3C(=C)C[C@@]21CC
[10]
  Potency: 7.43 µM (active)
[1]
  Potency: inactive
[3]
  Potency: inactive
[2]
  Potency: inactive
[4]
  Potency: inactive

## CCN1C[C@@]2(COC)C3[C@@H](OC)C4[C@@H]1[C@@]3(C1C[C@]3(O)[C@H](OC(=O)c5ccccc5)C1[C@]4(OC(C)=O)[C@@H](O)[C@@H]3OC)[C@@H](OC)C[C@H]2O (stereo not given in full)
[1]
  Potency: inactive
[3]
  Potency: inactive
[2]
  Potency: inactive
[4]
  Potency: inactive
[8]
  Potency: inactive
[9]
  Potency: inactive

## CO/N=C(/C(=O)N[C@@H]1C(=O)N2C(C(=O)O)=C(CSC(=O)c3ccco3)CS[C@H]12)c1csc(N)n1
[1]
  Potency: inactive
[3]
  Potency: inactive
[2]
  Potency: inactive
[6]
  activity change, negative = inhibition: -26.3%

## O=C(O)CC(O)(CC(=O)O)C(=O)O
[11]
  Potency: inactive
[12]
  activation: 1.56% (inactive)
[13]
  outcome: inactive
[14]
  Potency: inactive
[15]
  activity change % (negative = inhibition): -10.8% (inactive) and 10.6% (inactive)
[16]
  Potency: inactive and 54.5 µM (active)
[17]
  outcome: inactive
[1]
  Potency: inactive
[3]
  Potency: inactive
[2]
  Potency: inactive
[4]
  Potency: inactive
[6]
  activity change, negative = inhibition: -17.5%
[7]
  Potency: inactive

## COC(=O)[C@H]1[C@H]2C[C@@H]3c4[nH]c5cc(OC)ccc5c4CCN3C[C@H]2C[C@@H](OC(=O)/C=C/c2cc(OC)c(OC)c(OC)c2)[C@@H]1OC
[1]
  Potency: inactive
[3]
  Potency: inactive
[2]
  Potency: inactive
[6]
  activity change, negative = inhibition: -22.2% [at 19 µM]
